# UHRF1 binding: UHRF1 methylated DNA binding inhibitors, primary screen, counter-screen for MBD2 inhibitor project, biochemical, TR-FRET, human UHRF1, single concentration | E3 ubiquitin-protein ligase UHRF1 (Homo sapiens), Q96T88 | 370,000 tested, 0.75% active | inhibition, % at 4.4 µM | UHRF1 binding to methylated oligo; in the data active = inhibition above about 21%;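 note: UHRF1 SRA domain binding a hemimethylated CpG hairpin DNA probe; 0% = median of test compound wells and 100% = reference inhibitor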
# Rin1 Abl inh: inhibitors of Rin1-Abl protein binding, primary screen, biochemical, TR-FRET | Tyrosine-protein kinase ABL1 (Homo sapiens) + Ras and Rab interactor 1 (Homo sapiens), … | inhibition, % at 7.35 µM | 360,000 tested, 0.4% active | AID 588664, 2011; in the data active = inhibition above about 5%, passing the limit was not always enough
# Neddylation inh: inhibitors of cullin neddylation, primary screen, biochemical, TR-FRET, uHTS, NAE and Ubc12; calls only at 25 µM; 360,000 tested, 0.58% active; in the data active = inhibition above about 36%
# MBD2 inh: inhibitors of MBD2 binding to methylated DNA, primary screen, biochemical, TR-FRET, DNA-binding domain, human; 370,000 tested, 0.31% active; inhibition, % at 4.4 µM; Methyl-CpG-binding domain protein 2 (Homo sapiens), Q9UBB5; MBD2 binding to methylated oligonucleotide; in the data active = inhibition above about 13%
# KLK7 zymogen act: proKLK7 zymogen activators, primary screen, biochemical, fluorescence intensity; 370,000 tested, 0.9% active; Kallikrein-7 (Homo sapiens), P49862; activation, % at 7 µM; purified proKLK7, EDANS-DABCYL substrate fluorescence; 100% is mature enzyme control, 0% vehicle;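 active = activation above the mean of all tested compounds plus 3 SD, computed per campaign excluding outliers beyond control limits, cut at about 13% in these data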
# LEDGF integ inh: blockers of LEDGF/p75-dependent integrase strand transfer – biochemical, TR-FRET, high throughput, primary screen | HIV-1 integrase (with human LEDGF/p75) | TR-FRET IN-LEDGF/p75 DNA integration, Eu/Cy5 | inhibition, % at 3.7 µM | 370,000 tested, 0.64% active | AID 743269, 2014;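 active = inhibition above the screen-wide mean plus 3 SD, cut at about 13% in these data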;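 note: signal is the Cy5 over europium emission ratio at 671 and 618 nm; 0% = plate median of compound wells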
# KLK7 act conf: proKLK7 zymogen activators, confirmation, biochemical, fluorescence intensity, triplicate. shares compounds with KLK7 zymogen act. purified proKLK7, EDANS-DABCYL substrate fluorescence; scaled: vehicle 0, mature enzyme 100. 3,200 tested, 68% active. activation, % at 7 µM;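 active = activation, as change over the incubation, above the mean of all tested compounds plus 3 SD, cut at about 13% in these data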
# EDANS interfere: EDANS-DABCYL substrate optical interference, artefact control for kallikrein-7 zymogen activator project, biochemical, fluorescence intensity, high throughput | AID 686952, 2013 | activation, % at 7 µM | no enzyme, 4 h; solvent 0%, active enzyme control 100% | shares compounds with KLK7 zymogen act | 3,200 tested, 80% active;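 active = activation above the all-compound mean plus 3 SD, ignoring values outside control-based bounds, cut at about 4.8% in these data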;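 note: value is the 4 h activation minus the activation read at time zero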
# The depositor's hits bear a star; i = inactive; . = no result shown; + = active, no number. Most compounds without a hit are left out; they make up all but 3.1% or so of the library.
SMILES,UHRF1 binding,Rin1 Abl inh,Neddylation inh,MBD2 inh,KLK7 zymogen act,LEDGF integ inh,KLK7 act conf,EDANS interfere
Cc1ccc(S(=O)(=O)C(C#N)c2nc3ccccc3nc2OCCO)cc1 (configuration not stated),0,4,i,-1,-2,2,.,.
COC(=O)c1c(NC(=O)C2CCCCC2)sc2c1CCN(C(C)C)C2,3,2,i,4,0,-2,.,.
Cc1cc(NC(=O)COc2ccccc2C)ccc1NC(=O)c1ccco1,3,-2,i,8,1,-6,.,.
COc1ccc(-c2cc3ncnc(Cl)c3s2)cc1,-7,-5,i,4,27*,-4,4,3
c1nc2nc3c(c(N4CCCC4)n2n1)CCCC3,4,.,.,-2,0,4,.,.
CCC(=O)Oc1ccc2c(C)c(Cl)c(=O)oc2c1,-5,0,i,-4,40*,2,672*,655*
Cc1cccn2c(=O)c3cc(C(=O)O)n(C)c3nc12,-2,2,.,2,21*,1,49*,48*
COc1ccccc1-n1cc(C(=O)N2CCCC(CO)(Cc3ccccc3C)C2)cn1 (configuration not stated),1,7,i,1,1,-3,.,.
COC(=O)CSc1ccccc1C(=O)OC,-4,1,i,-4,55*,1,84*,83*
Cc1ccccc1NC(=O)c1ccc2c(c1)N(C)CCS2,-3,-3,.,3,6,-3,.,.
CC(=O)c1ccc(/C=C/c2nc3ccccc3n2C)o1,-3,-7,.,-4,40*,1,71*,71*
CCN1CCN(c2ccc(N3CCN(C(=O)c4ccc(Br)o4)CC3)nn2)CC1,2,1,+,-2,19*,1,6,4.4*
Cc1noc(/C=C/N(C)C)c1S(=O)(=O)N(C)Cc1ccc(F)cc1,0,2,i,-1,0,5,.,.
COc1cc2cc(Oc3ccc4ccc(=O)oc4c3)c(=O)oc2cc1O[C@@H]1O[C@H](CO)[C@@H](O)[C@H](O)[C@H]1O,7,1,i,0,25*,0,36*,49*
Cc1noc(C)c1COC(=O)c1ccc(-c2nc3ccccc3s2)s1,2,1,i,-1,-1,-2,.,.
O=C(OC1CCOC1=O)c1cc(-c2cccs2)nc2ccccc12 (configuration not stated),0,-1,.,-3,275*,-2,139*,189*
Cc1cccc(-[n+]2c(C)cc(C)c3c(=O)[nH]c(=O)[nH]c32)c1,-4,3,.,-1,29*,-1,42*,53*
COc1ccc(-c2c(C)c3ccc(O)cc3oc2=O)cc1OC,1,0,.,-1,36*,1,69*,74*
CC1CCN(c2ccc(N3C(=O)C4CCCCC4C3=O)cc2[N+](=O)[O-])CC1 (configuration not stated),0,0,i,-4,0,2,.,.
CC1CN(C(=O)c2cc3c(=O)n4ccccc4nc3s2)CC(C)O1 (configuration not stated),-2,-2,.,-7,26*,4,42*,40*
COc1ccc(C(=O)COC(=O)CCN=C2NS(=O)(=O)c3ccccc32)c(OC)c1,1,-1,i,-2,0,5,.,.

# Compound activity from PubChem BioAssay.
